# PubChem BioAssay (EPA / NIEHS)
# Active and inactive are the calls of the source. How the source made its calls: active means hit-call score of the fitted dose curve at least 0.9, where 1 is the maximum; inactive means score below 0.9.
# Experiment: ATG_CRE_CIS: Attagene CIS-FACTORIAL HepG2 Assay for human cAMP Responsive Element (CRE) binding protein 3 (AID 2282926)
# Conditions: HepG2 CRE cis-reporter, Attagene multiplexed mRNA; actives raise or lower the signal
# Procedure: ATG_CIS is a cell-based, multiplexed-readout assay that uses HepG2, a human liver cell line, with measurements taken at 24 hours after chemical dosing in a 24-well plate.ATG_CRE_CIS is one of 52 assay component(s) measured or calculated from the ATG_CIS assay. It is designed to make measurements of mRNA induction, a form of inducible reporter, as detected with fluorescence intensity signals by Reverse transcription polymerase chain reaction (RT-PCR) and Capillary electrophoresis technology.Data from the assay component ATG_CRE_CIS was analyzed into 1 assay endpoint. This assay endpoint, ATG_CRE_CIS, was analyzed with bidirectional fitting relative to DMSO as the negative control and baseline of activity. Using a type of inducible reporter, measures of mRNA for gain or loss-of-signal activity can be used to understand the reporter gene at the transcription factor-level as they relate to the gene CREB3. Furthermore, this assay endpoint can be referred to as a primary readout, because this assay has produced multiple assay endpoints where this one serves a reporter gene function. To generalize the intended target to other relatable targets, this assay endpoint is annotated to the dna binding intended target family, where the subfamily is basic leucine zipper.
# Human liver HepG2 cells are transiently transfected with multiple reporter transcription units (MRTUs) in 6-well plates using FuGene 6 reagent (Roche; 3 ml FuGene/1 mg DNA). The MRTU constructs are regulated by a cis-regulating element (promoter). […] A major difference between the CIS and TRANS system is that in CIS activities of endogenous TFs are measured, whereas the TRANS assay evaluates changes in activities of exogenous, chimeric NR-Gal4 proteins. […] At the end of 24 hour incubation, total RNA was isolated using TriZol reagent (Invitrogen). The isolated RNA is then reverse-transcribed using oligo(dT) primer and Mo-MLV reverse transcriptase (Invitrogen) with DNAse I (Ambion) treatment for 30 min. The one-tenth of the produced cDNA was amplified by PCR using Taq DNA polymerase (Invitrogen) and two reporter sequence-specific primers. The PCR products were fluorescently labeled by primer extension with 6-arboxyfluorescein (6-FAM) 5'-labeled reporter sequence-specific primer (2 min at 95 C, 20 s at 68 C and 10 min at 72 C) and these products were digested with 5U of HpaI (New England Biolabs) for 2h at 37 C. The fragments were purified using Qiaquick PCR columns (Qiagen), analyzed on an ABI 3130xL genetic analyzer (Applied Biosystems) with peak positions identified by using a set of X-rhodamine (ROX)-labeled MapMarker1000 molecular weight standards (BioVentures). The raw capillary electrophoresis data was processed using Attagraph software (Attagene).
SMILES,outcome,AC50
CC(=O)C(C)=CC1C(C)=CCCC1(C)C (stereo not given),inactive,–
Oc1ccc2c(c1)OC[C@@H](N1CCC(O)(c3ccc(F)cc3)CC1)[C@H]2O,inactive,–
COc1cc(S(=O)(=O)O)c(C)cc1N=Nc1c(O)ccc2cc(S(=O)(=O)O)ccc12,inactive,–
CC1=C(/C=C/C(C)=C/C=C/C(C)=C/CO)C(C)(C)CCC1,inactive,–
CNC(=O)[C@H]1O[C@@H](n2cnc3c(NCc4cc(Cl)ccc4OCc4cc(C)no4)ncnc32)[C@H](O)[C@@H]1N,inactive,–
CCCCCCCCCCCCCO,–,10.3 µM (active)
COc1cc(-c2nc(NC(=O)c3cc4cc(C)cc(C)c4n3CC(=O)O)sc2CCC2CCCCC2)c(OC)cc1Cl,–,36 µM (active)
Nc1ccc(S(=O)(=O)c2ccc(N)cc2)cc1,inactive,–
Cc1c(C(=O)O)c(O)cc2c1C(=O)c1c(O)c([C@@H]3O[C@H](CO)[C@@H](O)[C@H](O)[C@H]3O)c(O)c(O)c1C2=O,inactive,–
O=c1[nH]cc(F)c(=O)[nH]1,inactive,–
CCCCCC(=O)O,inactive,–
C[Si]1(C)O[Si](C)(C)O[Si](C)(C)O[Si](C)(C)O1,inactive,–
CC1(C)NC(=O)NC1=O,inactive,–
CN1CCCC1=O,inactive,–
COc1cc(/C=C/C(=O)CC(=O)/C=C/c2ccc(O)c(OC)c2)ccc1O,inactive,–
CCOC(=O)C(C)(C)Oc1ccc(Cl)cc1,inactive,–
O=C(O)Cc1ccccc1Nc1c(Cl)cccc1Cl,inactive,–
C=CCOC(=O)c1ccccc1C(=O)OCC=C,inactive,–
Cc1ccc(C)c(O)c1C,inactive,–
O=C(OCCCCCOC(=O)c1ccccc1)c1ccccc1,inactive,–

SMILES,outcome,AC50
Nc1ccccc1N,–,72.5 µM (active)
COc1ccc(C)cc1N,inactive,–
C[C@]12C=CC(=O)C=C1CC[C@@H]1[C@@H]2C(=O)C[C@@]2(C)[C@H]1CC[C@]2(O)C(=O)CO,inactive,–
NS(=O)(=O)c1cc2c(cc1Cl)NCNS2(=O)=O,inactive,–
CCCCOC(=O)CCCCCCCCC(=O)OCCCC,inactive,–
Cc1cccc(C)c1O,inactive,–
COc1ccc2c(c1)c(CC(=O)O)c(C)n2C(=O)c1ccc(Cl)cc1,inactive,–
C=CCc1ccc(O)c(OC)c1,inactive,–
Oc1ccc2ccccc2c1N=Nc1ccccc1,inactive,–
CCCCCCCCCCCCCCCCCC(=O)O,inactive,–
CCCc1cc(=O)[nH]c(=S)[nH]1,inactive,–
CCCCCCCCCCCC(=O)OC,inactive,–
Cc1cccc(Nc2cc(Cl)nc(SCC(=O)O)n2)c1C,inactive,–
Cc1ccc(N(C)C)cc1,inactive,–
Nc1ccc2c(c1)C(=O)c1ccccc1C2=O,inactive,–
c1cc(-c2ccncc2)ccn1,inactive,–
CC(=O)OC/C=C(\C)CCC=C(C)C,inactive,–
CN1CCN(Cc2cc(-c3ccc4[nH]c(=O)oc4c3)co2)[C@@H](c2ccc(F)cc2)C1,–,33 µM (active)
CC1(C)CC(N=C=O)CC(C)(CN=C=O)C1 (stereo not given),inactive,–
Cc1ccc2ncccc2c1,inactive,–
